{"source": "PubChem BioAssay AID648", "about": "(SRMLSC, 2007)", "note": "About 920 (1.1%) of roughly 86,000 compounds were called active. This excerpt belongs to a sample that is enriched for actives. Values without a mark were called inactive.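 How the source made its calls: active means viability at or below 30%; inactive means viability above 30%.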"}
{"test": "inhibitors of HUVEC proliferation, primary screen, cell-based, 384-well (AID 648);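 further: 100% = median luminescence of DMSO-only cell control wells on each plate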", "conditions": "CellTiter-Glo luminescence, 72 h, stronger effect = lower value, screened at 10 µM (by protocol)"}
{"smiles": "COc1ccc(Nc2ncc(C(=O)N3CCN(c4ccccc4OC)CC3)c3ccccc23)cc1", "viability": "62.2%"}
{"smiles": "Cc1cc(Br)ccc1NC(=O)C1CCCO1", "note": "(stereo not drawn)", "viability": "90.3%"}
{"smiles": "COc1ccccc1-c1nc(C#N)c(N2CCC(C(N)=O)CC2)o1", "viability": "95.4%"}
{"smiles": "CCN(CC)CCCNC(=O)CCc1ccccc1", "viability": "103%"}
{"smiles": "CCN1CCc2c(C#N)c(NCc3ccccc3)nc(NCCO)c2C1", "viability": "79.7%"}
{"smiles": "Cc1noc(/C=C/c2ccco2)c1S(=O)(=O)N1CCC(C(=O)N2CCc3ccccc32)CC1", "viability": "93.3%"}
{"smiles": "COc1ccc(-c2cc(C)nc3nc(N)nn23)cc1", "viability": "86.4%"}
{"smiles": "O=C(COc1cc(Cl)c(Cl)cc1Cl)NC(=O)NC1CCCC1", "viability": "88.8%"}
{"smiles": "COC(=O)c1sc(=S)n(-c2ccc(Cl)cc2)c1C", "viability": "90%"}
{"smiles": "C=C(C)CSc1nnc(-c2ccc(C)cc2)n1N", "viability": "93.8%"}
{"smiles": "COc1ccc(-n2nnnc2SCc2nc(N)nc(N3CCOCC3)n2)cc1", "viability": "96.3%"}
{"smiles": "CCCCCCc1cc2cc(-c3nnc(-c4cccc(OC)c4)o3)c(=O)oc2cc1O", "viability": "31.1%"}
{"smiles": "CCC(=O)Nc1sc(C(=O)N2CCCCC2)c(C)c1C#N", "viability": "98.7%"}
{"smiles": "CCc1cc(=O)oc2cc(OCC(=O)N3CCCc4ccccc43)ccc12", "viability": "80.5%"}
{"smiles": "O=C(CC(O)(C(F)(F)F)C(F)(F)F)Nc1ccc(Cl)c(Cl)c1", "viability": "3.08% (active)"}
{"smiles": "Cc1ccc(C)c(NC2=NCC(=O)N2c2ccc3c(c2)OCCO3)c1", "viability": "103%"}
{"smiles": "CCn1c(SCC(=O)Nc2ccc(S(=O)(=O)Nc3onc(C)c3C)cc2)nnc1-c1ccccc1", "viability": "89.5%"}
{"smiles": "O=C(CCN1C(=O)c2ccccc2C1=O)NCCN1CCOCC1", "viability": "93.8%"}
{"smiles": "COc1ccccc1-n1nnnc1S(=O)(=O)Cc1ccc(Cl)cc1", "viability": "11.8% (active)"}
{"smiles": "COc1ccc(NC(=O)/C(Cl)=C(/Cl)S(=O)Cc2ccc(C)cc2)cn1", "note": "(stereo not drawn)", "viability": "1.52% (active)"}
{"smiles": "O=C(CSCc1c(F)cccc1Cl)NCC1CCCO1", "note": "(stereo not drawn)", "viability": "101%"}
{"smiles": "CCOc1ccc(S(=O)(=O)N2CCCCCC2)c2ccccc12", "viability": "102%"}
{"smiles": "CCn1c(/C=C/c2ccc([N+](=O)[O-])o2)nc2ccccc2c1=O", "viability": "4.01% (active)"}
{"smiles": "O=C(NCCC1=CCCCC1)C1CCN(Cc2cnn(-c3ccccc3)c2-n2cccc2)CC1", "viability": "28.4% (active)"}
{"smiles": "Cc1ccc(-c2noc(CC(c3ccccc3)c3ccccc3)n2)cc1", "viability": "135%"}
{"smiles": "O=C(C(NS(=O)(=O)c1cccc2nsnc12)c1ccccc1)N1CCN(c2ccccc2)CC1", "note": "(stereo not drawn)", "viability": "101%"}
{"smiles": "CCCC1(C(=O)OCC)NC(c2ccc(N(C)C)cc2)C2C(=O)N(c3ccc4c(c3)OCCO4)C(=O)C21", "note": "(stereo not drawn)", "viability": "104%"}
{"smiles": "OCCCN1c2ccccc2Nc2nnc(-c3ccccc3)cc21", "viability": "69.2%"}
{"smiles": "CCCCc1nnc(NC(=O)CS(=O)(=O)Cc2ccccc2)s1", "viability": "107%"}
{"smiles": "N/C(=N\\OC(=O)Nc1ccc(Cl)c(Cl)c1)c1ncc(C(F)(F)F)cc1Cl", "viability": "60.3%"}
{"smiles": "CC1=C/C(=N\\OS(=O)(=O)c2ccccc2)C=CC1=O", "viability": "1.29% (active)"}
{"smiles": "CCN(c1ccccc1)S(=O)(=O)c1ccc(C(=O)Nc2nccs2)cc1", "viability": "104%"}
{"smiles": "CN(Cc1ccccc1)C(=O)COc1ccccc1", "viability": "98.7%"}
{"smiles": "O=C(c1cccc(C(=O)N2CCN(c3ccc(F)cc3)CC2)c1)N1CCN(c2ccc(F)cc2)CC1", "viability": "92.2%"}
{"smiles": "CCOC(=O)c1cnc(SCC(=O)Nc2cccc(OC)c2)nc1N", "viability": "93.3%"}
{"smiles": "O=C1c2ccccc2C(=O)N1CCCc1nc(-c2ccccc2)no1", "viability": "111%"}
{"smiles": "CCn1c(CNC(=O)c2ccccc2)nnc1SCC(=O)N1CCN(c2ccccc2)CC1", "viability": "98.7%"}
{"smiles": "CC(C)n1c(C(O)c2ccccc2)nc2ccccc21", "note": "(stereo not drawn)", "viability": "99.3%"}
{"smiles": "COc1ccc(-c2cc3nc(C)c(CCC(=O)NC(C)CCc4ccco4)c(C)n3n2)c(OC)c1", "note": "(stereo not drawn)", "viability": "88.3%"}
{"smiles": "CCOC(=O)c1cnc(SCc2nc(N)nc(Nc3ccc(OC)cc3)n2)nc1N", "viability": "111%"}
{"smiles": "CN(C)CCNC(CC(=O)Nc1ccc(Cl)c(Cl)c1)C(=O)O", "note": "(stereo not drawn)", "viability": "93.2%"}
{"smiles": "COC(=O)C1C(=O)NCC1c1ccc(OC)cc1", "note": "(stereo not drawn)", "viability": "93.7%"}
{"smiles": "COc1cc(CC(=O)NCc2cccs2)cc(OC)c1OC", "viability": "98.3%"}
